These results are taken from the supplement of paper PMC3414501.

Assay [1] relates to S. cerevisiae SK1 pCDA2-eGFP (USY613), sporulating. Briefly: CDA2-GFP sporulation assay sensitivity score (z-score vs DMSO controls); higher = stronger inhibition of sporulation, active = hit call of the paper.
Assay [2] deals with S. cerevisiae NKY1551 his4x/his4B, sporulating. Briefly: HIS4 meiotic recombination assay sensitivity score (z-score vs DMSO controls); higher = stronger inhibition of sporulation/recombination, active = hit call of the paper.
Assay [3] deals with S. cerevisiae AD1-9 (efflux-pump deficient), vegetative growth in YPD. Put plainly: growth sensitivity score (doubling time z-score vs DMSO controls); higher = slower growth, strongly negative scores also mark growth inhibition (complete suppression), active = hit call of the paper. The method in brief: (§1)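 Rich medium in microtiter plates was seeded with Saccharomyces cerevisiae strains BY4741 and AD1-9 at an OD600 of 0.065, and compounds were added as a 1:100 dilution of DMSO stock. A Tecan GENios reader recorded optical density every 15 min for 24 hours, with eight solvent-only wells in each experiment. Average doubling time was the time to reach a set generation point divided by generation number. The growth sensitivity score was the compound mean minus the solvent-only mean, divided by the solvent-only standard deviation.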

In assay [4] the test system is S. cerevisiae BY4741 (wild-type), vegetative growth in YPD. Described as above. The method in brief:
as §1

SMILES strings stand for the structures.
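Wherever CDA2-GFP sporulation assay sensitivity score (z-score vs DMSO controls) is given: active if sensitivity score above 5.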
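Wherever HIS4 meiotic recombination assay sensitivity score (z-score vs DMSO controls) is given: active if sensitivity score above 5.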

Turning to `CC(=O)O[C@@]12CO[C@@H]1C[C@H](O)[C@@]1(C)C(=O)[C@H](O)C3=C(C)[C@@H](OC(=O)[C@H](O)[C@@H](NC(=O)OC(C)(C)C)c4ccccc4)C[C@@](O)([C@@H](OC(=O)c4ccccc4)[C@H]21)C3(C)C` [Docetaxel] (stock concentration (mM, diluted 1:100): 10), the “CDA2-GFP sporulation assay sensitivity score” value in assay [1] was -0.23 (inactive). Also, in assay [2], the “HIS4 meiotic recombination assay sensitivity score” value is -1.69 (inactive). Also, the growth sensitivity score in assay [3] was -0.53 (inactive); in assay [4] it was 1.16 (inactive).

`C[C@H]1O[C@H](O[C@H]2[C@H](O)[C@@H](O)[C@@H](O[C@H]3[C@H](O)[C@@H](O)C(O)O[C@@H]3CO)O[C@@H]2CO)[C@H](O)[C@@H](O)[C@@H]1N[C@H]1C=C(CO)[C@@H](O)[C@H](O)[C@H]1O` (stereo partly specified) [Acarbose] (stock concentration (mM, diluted 1:100): 10): in assay [1], the “CDA2-GFP sporulation assay sensitivity score” value was 0.28 (inactive). Further, the “HIS4 meiotic recombination assay sensitivity score” value in assay [2] was -0.56 (inactive). The growth sensitivity score is -2.1 in assay [3] and -1.13 (inactive) in assay [4].

For the compound `CC(C)(C)NC(=O)[C@@H]1CN(Cc2cccnc2)CCN1C[C@@H](O)C[C@@H](Cc1ccccc1)C(=O)N[C@H]1c2ccccc2C[C@H]1O` [Indinavir sulphate] (stock concentration (mM, diluted 1:100): 8.6), the “CDA2-GFP sporulation assay sensitivity score” value in assay [1] is -1.29 (inactive). Further, in assay [2], the “HIS4 meiotic recombination assay sensitivity score” value was -1.36 (inactive). The growth sensitivity score in assay [3] was -2.58; in assay [4], 0 (inactive).

Turning to `CC1=C(C(=O)O)N2C(=O)[C@@H](NC(=O)[C@H](N)c3ccccc3)[C@H]2SC1` [Cephalexin monohydrate] (stock concentration (mM, diluted 1:100): 10), the “CDA2-GFP sporulation assay sensitivity score” value in assay [1] is -1.64 (inactive). For the same compound, the “HIS4 meiotic recombination assay sensitivity score” value in assay [2] was -1.5 (inactive). Also, the growth sensitivity score in assay [3] was -0.53 (inactive); in assay [4] it was 0.27 (inactive).
